According to PubChem BioAssay AID565 (University of Pittsburgh Molecular Library Screening Center, 2006):
Among all 65,000 compounds or so, about 1,200 (1.8%) were called active. What follows is part of a selection rich in actives, with near analogues and random picks from the rest. A number with no mark means an inactive call. Rule as the data show it: active = inhibition above about 50%; inactive = the rest.

molecular target: Gag-Pol polyprotein (Human immunodeficiency virus type 1 group M subtype B (isolate HXB2)) (UniProt P04585); assay: blockers of HIV-1 RNase H RNA/DNA cleavage – biochemical, fluorescence, primary screen (AID 565); conditions: RT-RNase H RNA/DNA duplex cleavage, at 10 µM, stronger effect = higher value

Row | SMILES | inhibition
1 | COC(=O)c1cc(S(=O)(=O)NC2CCN(Cc3ccccc3)CC2)cn1C | -1.44%
2 | Cc1cc(Br)ccc1NC(=O)C1CCCO1 (stereo unspecified) | -14.4%
3 | Cc1nc2ccc(C(=O)N3CCSCC3)cc2s1 | -8.86%
4 | CC1=C(C(N)=O)C(c2ccc3c(c2)OCO3)n2nc(-c3cccc(C)c3)nc2N1 (stereo unspecified) | 0.45%
5 | COC(=O)C(C)Sc1nc2c(c(=O)n(C)c(=O)n2C)n1Cc1cccc(C)c1 (stereo unspecified) | 8.94%
6 | COc1ccc(Cl)cc1NC(=O)c1oc(C)nc1C | 12.9%
7 | COc1ccc(N2CCN(CCNC(=O)CCN3C(=O)COc4ccccc43)CC2)cc1 | 7.09%
8 | CCCC(=O)N1CCc2[nH]c3ccccc3c2C1 | 51.2% (active)
9 | O=C(Nc1nc(-c2ccncc2)cs1)C1COc2ccccc2O1 (stereo unspecified) | 83.8% (active)
10 | CCOC(=O)CSc1nnc(CNC(=O)c2cccs2)n1-c1ccccc1 | -126%
11 | CC(C)(C)c1ccc(C(=O)CSc2ncn[nH]2)cc1 | 82.3% (active)
12 | c1ccc(-c2nnc3n2NC(c2ccc4c(c2)OCO4)S3)cc1 (stereo unspecified) | 67.9% (active)
13 | O=C(CN1CCN(CC(=O)Nc2ccc3c(c2)OCO3)CC1)Nc1ccc(F)cc1 | -10.3%
14 | CC(C)(C)NC(=O)C(c1ccco1)N(Cc1ccc2c(c1)OCO2)C(=O)Cn1nnc2ccccc21 (stereo unspecified) | 9.38%
15 | CCOC(=O)C1CCN(Cc2coc3ccc(Cl)cc3c2=O)CC1 | 2.73%
16 | COC(=O)C1=C(C)NC(=O)NC1/C=C/c1ccccc1 (stereo unspecified) | -63.7%
17 | Cc1cnc(NC(=O)CSc2nnc(-c3ccccc3)n2Cc2ccccc2)s1 | -0.4%
18 | COCc1cc(C)nc(Nc2cc(C)ccc2C)c1C#N | -17%
19 | CCOC(=O)c1sc(=S)n2c1[nH]c(=O)c1ccc(C(=O)OC)cc12 | 93.6% (active)
20 | FC(F)(F)c1nnc2sc(-c3ccco3)nn12 | -2.16%
21 | COC(=O)N(c1ccc(OC)cc1)P1(=S)OCCC(C)O1 (stereo unspecified) | 94.7% (active)

Row | SMILES | inhibition
22 | COc1ccc(-c2nn3c(-c4ccccc4)nnc3s2)cc1OC | -38.4%
23 | CCOc1ccccc1/C=c1\sc2nc(-c3ccco3)nn2c1=O | 33.7%
24 | NC(=O)Cn1c(=O)oc2ccccc21 | 96.3% (active)
25 | Cc1csc(NC(=O)CN2CCCCCC2)n1 | 7.02%
26 | CCCCc1nc2ccccc2c(=O)n1NC(=O)c1c(O)c2cccc3c2n(c1=O)CC3 | 4.26%
27 | CCCCn1c(SCc2ncc(-c3ccccc3)o2)nc2cc(S(N)(=O)=O)ccc21 | -15.2%
28 | CN1CCc2c(sc3c2c(NCc2ccco2)nc2nnnn23)C1 | 1.26%
29 | Clc1ccc(Cc2nn3c(-c4ccncc4)nnc3s2)cc1 | 53.8% (active)
30 | Cc1noc(NS(=O)(=O)c2ccc(N3CC(O)=C(c4ccccc4)C3=N)cc2)c1C | -3.39%
31 | CCCc1nnc(NC(=O)c2cc(OC)cc(OC)c2)s1 | 4.61%
32 | CCCc1[nH]nc2c1C(C1CC=CCC1)C(C#N)=C(N)O2 (stereo unspecified) | -53.6%
33 | Nc1scc(-c2ccncc2)c1Cl | -13.4%
34 | O=C1c2ccncc2C(=O)N1C1CCCCC1 | -26.2%
35 | Cc1ccc(OCCCC(=O)N2CCOCC2)c(C)c1 | -20.5%
36 | CCCCC(=O)N1CC2(C)CN(C(=O)CCCC)CC(C)(C1)C2=O | -4.52%
37 | CCOc1ncccc1C(=O)OCc1cn2cc(Cl)ccc2n1 | -19.9%
38 | COC(=O)C1=C(C)NC2=C(C(=O)c3ccccc32)C1c1ccc(-c2ccc(C(=O)O)cc2)o1 (stereo unspecified) | 81.9% (active)
39 | N#C/C(=C1\CCCN1)c1nc(-c2ccccc2)cs1 | -34%
40 | COc1ccc(N(Cc2cc3cc(OC)ccc3[nH]c2=O)S(C)(=O)=O)cc1 | -0.75%
41 | COc1cc2[nH]c(=S)n(CCN3CCCCC3C)c(=O)c2cc1OC (stereo unspecified) | -11%
42 | CNC(=O)CN1C(=O)c2ccccc2S1(=O)=O | 4.74%

Row | SMILES | inhibition
43 | CC(Oc1ccc(Cl)cc1)C(=O)Nc1ncccn1 (stereo unspecified) | -1.55%
44 | CCn1cc(NC(=O)Nc2ccc(OC)c(OC)c2)c(C(N)=O)n1 | 9.07%
45 | Cc1nnc(NC(=O)CCC(=O)N2CCC(C)CC2)s1 | -0.8%
46 | Cc1ccc(S(=O)(=O)Cn2nnnc2CN2CCN(Cc3ccc4c(c3)OCO4)CC2)cc1 | 1.61%
47 | COc1ccc(NC(=O)c2ccc(OC)cc2)cc1 | 2.87%
48 | COC(=O)c1cn(-c2ccccc2)nc1-c1cccnc1 | -35.4%
49 | O=C(NC1CCCCC1)N1CCc2[nH]c3ccccc3c2C1 | -1.26%
50 | CSc1ccc(-c2c(C#N)c(N)nc3c2c(C)nn3-c2ccccc2)cc1 | -4.17%
51 | C#CCN1C(=O)C(O)(CC(=O)c2cc(OC)ccc2OC)c2ccccc21 (stereo unspecified) | -25.6%
52 | CCOC(=O)c1sc(/N=C/Nc2nc(C)c(C(=O)OCC)s2)nc1C | 66.5% (active)
53 | COc1cccc(-c2nnc(NC(=O)c3ccc(S(=O)(=O)N(CC(C)C)CC(C)C)cc3)o2)c1 | 65.7% (active)
54 | O=C(O)CCC(=O)N(Cc1cccs1)Cc1cccs1 | 4.03%
55 | COC(=O)Nc1nc2ccc(Sc3ccccc3)cc2[nH]1 | 82.8% (active)
56 | Cc1ccc(NC(=O)c2nc[nH]c2C(=O)N2CCCCC2)c(C(=O)c2ccccc2)c1 | 2.94%
57 | CCN(C(=O)CSc1ncn[nH]1)c1cccc2ccccc12 | -10.7%
58 | Cc1cccc(NC(=O)C2CCCN2S(=O)(=O)c2ccc(F)cc2)c1C (stereo unspecified) | -5.03%
59 | CCc1c(C)sc(NC(=O)c2ccc(Br)o2)c1C(=O)OC | -67.1%
60 | CCOC(=O)N1CCC(NC(=O)c2cnn3ccccc23)CC1 | -4.53%
61 | Cc1ccnc(N2CCC(C(=O)NC3CCCCCC3)CC2)n1 | -5.09%
